Among all 310,000 compounds or so, about 14,000 (4.5%) showed an effect of 50% or more. The effect is printed as a negative number. Shown is part of a subset that was picked to be rich in strong results.
The molecules below were run against human ether-à-go-go-related gene (hERG) potassium channel (human, UniProt Q12809) (assay: primary screen, population patch clamp on CHO cells stably expressing hERG; higher = less effect of the substance).
Sequence of human ether-à-go-go-related gene (hERG) potassium channel (Q12809 whole entry, looked up): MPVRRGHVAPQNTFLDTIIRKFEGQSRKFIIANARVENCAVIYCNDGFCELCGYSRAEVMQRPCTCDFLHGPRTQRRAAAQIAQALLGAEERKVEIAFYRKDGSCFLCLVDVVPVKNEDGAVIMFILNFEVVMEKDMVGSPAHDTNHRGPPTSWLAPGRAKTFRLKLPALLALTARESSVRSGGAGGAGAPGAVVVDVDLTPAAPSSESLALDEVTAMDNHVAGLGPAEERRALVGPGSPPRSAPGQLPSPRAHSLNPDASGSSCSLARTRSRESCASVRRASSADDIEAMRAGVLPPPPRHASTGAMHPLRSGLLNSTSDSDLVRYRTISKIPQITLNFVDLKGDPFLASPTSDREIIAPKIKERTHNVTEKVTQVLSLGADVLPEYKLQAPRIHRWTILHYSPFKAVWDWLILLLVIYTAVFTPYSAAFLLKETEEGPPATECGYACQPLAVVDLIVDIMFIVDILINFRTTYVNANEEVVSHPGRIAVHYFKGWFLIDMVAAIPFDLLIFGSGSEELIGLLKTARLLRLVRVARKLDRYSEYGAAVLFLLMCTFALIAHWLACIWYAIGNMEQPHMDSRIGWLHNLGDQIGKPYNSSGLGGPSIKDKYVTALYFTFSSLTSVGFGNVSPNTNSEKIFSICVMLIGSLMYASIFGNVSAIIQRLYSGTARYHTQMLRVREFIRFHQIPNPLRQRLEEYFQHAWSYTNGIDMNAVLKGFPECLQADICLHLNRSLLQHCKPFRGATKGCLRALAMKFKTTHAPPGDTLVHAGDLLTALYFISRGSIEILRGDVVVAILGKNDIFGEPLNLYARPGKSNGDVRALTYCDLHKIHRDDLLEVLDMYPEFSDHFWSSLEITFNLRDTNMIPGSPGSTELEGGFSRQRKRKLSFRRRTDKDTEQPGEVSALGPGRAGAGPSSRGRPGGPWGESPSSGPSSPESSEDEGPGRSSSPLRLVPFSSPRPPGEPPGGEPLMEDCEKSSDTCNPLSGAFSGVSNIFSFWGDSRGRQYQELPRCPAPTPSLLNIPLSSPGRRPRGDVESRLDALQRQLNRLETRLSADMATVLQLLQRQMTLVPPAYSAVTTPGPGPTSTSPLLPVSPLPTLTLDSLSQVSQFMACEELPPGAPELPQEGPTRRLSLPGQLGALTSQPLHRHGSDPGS
In the case of `CC(=O)N1CN2CN(C(C)=O)CC(C(=O)c3ccccc3)(C2)C1`, the “hERG current change (%, negative = inhibition) at 10uM” value is reported as 11%.
`COc1ccc(C(=O)N2CCN(c3cnn(-c4ccccc4)c(=O)c3Cl)CC2)cc1` was tested, and the “hERG current change (%, negative = inhibition) at 10uM” value was -71.3%.
`CCc1nn(CC(=O)NCCCN(CC)c2cccc(C)c2)c(=O)c2cc3occc3n12` was tested, and the “hERG current change (%, negative = inhibition) at 10uM” value was -16.3%.
In the case of `CCOC(=O)C1=C(C)Nc2ncnn2C1/C=C/c1ccccc1` (stereo not shown), the “hERG current change (%, negative = inhibition) at 10uM” value is reported as -2.68%.
In the case of `CCCCc1ccc(NC(=O)OC)cc1`, the “hERG current change (%, negative = inhibition) at 10uM” value is reported as -9.08%.
In the case of `O=C(c1ccccc1)N1CCN(Cc2cccc(Oc3ccccc3)c2)CC1`, the “hERG current change (%, negative = inhibition) at 10uM” value is reported as -50.1%.
With `Cc1ccc2c(c1)N(CCC(=O)N1CCC3(CC1)OCCO3)C(=O)CO2` the “hERG current change (%, negative = inhibition) at 10uM” value was -16.8%.
`Cn1nccc1C(=O)NC1CCCc2c1cnn2-c1cc(F)cc(F)c1` (stereo not shown) was tested, and the “hERG current change (%, negative = inhibition) at 10uM” value was -45.2%.
With `Cc1cccn2c(=O)c3cc(C(=O)NC4CCCCC4)c(=N)n(Cc4ccccc4)c3nc12` the “hERG current change (%, negative = inhibition) at 10uM” value was -74.6%.
For `COc1ccccc1CN1C[C@@H]2C[C@@H](c3ccccc3OC)N3CCC[C@@]23C1=O`, the “hERG current change (%, negative = inhibition) at 10uM” value was -14%.
For `CCN1CCN(S(=O)(=O)Cc2ccccc2)CC1`, the “hERG current change (%, negative = inhibition) at 10uM” value was 8.52%.
For `CCOC(=O)c1ccc2ncc(C(=O)OCC)c(NCCN3CCOCC3)c2c1`, the “hERG current change (%, negative = inhibition) at 10uM” value was -48.5%.
In the case of `CC(C)N(CCCNC(=O)c1nn(C)c2c1CS(=O)(=O)c1ccccc1-2)Cc1ccccc1`, the “hERG current change (%, negative = inhibition) at 10uM” value is reported as -34.5%.
With `CCCCCn1c(=O)[nH]c2cc(C(=O)N3CCN(C(=O)OCC)CC3)ccc2c1=O` the “hERG current change (%, negative = inhibition) at 10uM” value was -9.61%.
In the case of `COc1ccc(C2c3[nH]c4ccccc4c3CCN2CCCn2cccn2)c(F)c1` (stereo not shown), the “hERG current change (%, negative = inhibition) at 10uM” value is reported as -3.85%.
In the case of `CCN(CC)CCNc1ncnc2c1sc1nc(N3CCOCC3)c3c(c12)CC(C)(C)SC3`, the “hERG current change (%, negative = inhibition) at 10uM” value is reported as -71.1%.
`O=C(NNC(=O)c1cccnc1)NC12CC3CC(CC(C3)C1)C2` was tested, and the “hERG current change (%, negative = inhibition) at 10uM” value was -2.41%.
With `O=C(NCc1ccc(F)cc1)C1CCCN1S(=O)(=O)c1ccccc1C(F)(F)F` (stereo not shown) the “hERG current change (%, negative = inhibition) at 10uM” value was -13.4%.
`COC(=O)c1cn(NC(=O)C2CCC(C(C)(C)C)CC2)c(=O)c2ccccc12` (stereo not shown) was tested, and the “hERG current change (%, negative = inhibition) at 10uM” value was 13.7%.
With `CCn1nc(C(=O)N2CCc3ccccc3C2)c2ccccc2c1=O` the “hERG current change (%, negative = inhibition) at 10uM” value was -13.6%.
`CCOCCn1c(=O)c2c(nc3n2CC(C)CN3Cc2ccccc2)n(C)c1=O` (stereo not shown) was tested, and the “hERG current change (%, negative = inhibition) at 10uM” value was -49.5%.
For `CC1CCC(NCCNC(=O)c2ccco2)CC1` (stereo not shown), the “hERG current change (%, negative = inhibition) at 10uM” value was 11.8%.
In the case of `CCOC(=O)C1=C(N)OC2=C(C(=O)CCC2)C1c1ccc(C)s1` (stereo not shown), the “hERG current change (%, negative = inhibition) at 10uM” value is reported as -54.3%.
In the case of `CCC(C)n1c(-c2cccc(S(=O)(=O)N(CC)CC)c2)n[nH]c1=S` (stereo not shown), the “hERG current change (%, negative = inhibition) at 10uM” value is reported as 26.6%.
`O=C(CSc1nc2c(c(=O)n1-c1ccccc1)SCC2)N1CCN(c2ccccc2)CC1` was tested, and the “hERG current change (%, negative = inhibition) at 10uM” value was -76.5%.
With `O=C(CSc1nc2ccccc2[nH]1)N1CCCCC1` the “hERG current change (%, negative = inhibition) at 10uM” value was -2%.
With `CC(C)CCn1c(SCC(=O)Nc2ccccc2C(F)(F)F)nc2nccnc2c1=O` the “hERG current change (%, negative = inhibition) at 10uM” value was -21.6%.
For `CCN1CN(CCc2ccccc2)CNC1=S`, the “hERG current change (%, negative = inhibition) at 10uM” value was 5.61%.
`COc1ccc(C2(C(=O)Nc3ccc(C)c(C)c3)CCOCC2)cc1` was tested, and the “hERG current change (%, negative = inhibition) at 10uM” value was 6.97%.
In the case of `O=[N+]([O-])c1ccc(/C=N/N2CCN(Cc3ccccc3)CC2)cc1`, the “hERG current change (%, negative = inhibition) at 10uM” value is reported as -56.3%.
With `CN1CCN(CCn2c(=S)[nH]c3ccccc3c2=O)CC1` the “hERG current change (%, negative = inhibition) at 10uM” value was 6.07%.
For `CC(C)CC(=O)CN1C(=O)C2(OCCO2)c2ccccc21`, the “hERG current change (%, negative = inhibition) at 10uM” value was 13.2%.
For `CCN(CC(=O)NC(=O)Nc1ccccc1F)Cc1ccccc1`, the “hERG current change (%, negative = inhibition) at 10uM” value was 12.4%.
For `CN(C)CCN(C(=O)c1ccc(S(=O)(=O)N(C)c2ccccc2)cc1)c1nc2cc3c(cc2s1)OCO3.Cl`, the “hERG current change (%, negative = inhibition) at 10uM” value was -2.57%.
In the case of `COc1ccc(C(=O)N/C(=C\c2cn(C)c3ccccc23)C(=O)NCCCn2ccnc2)cc1`, the “hERG current change (%, negative = inhibition) at 10uM” value is reported as 26.3%.
For `O=[N+]([O-])c1ccccc1S(=O)(=O)NCc1ccc(F)cc1`, the “hERG current change (%, negative = inhibition) at 10uM” value was 7.19%.
`COc1cccc(NC(=S)N(Cc2ccccn2)Cc2ccccc2Cl)c1` was tested, and the “hERG current change (%, negative = inhibition) at 10uM” value was 5.73%.
With `CC(C)(C)OC(=O)N1CCC(CNC(=O)c2cccs2)CC1` the “hERG current change (%, negative = inhibition) at 10uM” value was 10.9%.
For `O=C1CN(C(=O)c2cc3ccccc3oc2=O)C(c2ccc(F)cc2)c2cc(Br)ccc2N1` (stereo not shown), the “hERG current change (%, negative = inhibition) at 10uM” value was -68.6%.
For `COc1ccc(CCNC(=O)c2nnn(CC(=O)Nc3ccccc3C)c2N)cc1OC`, the “hERG current change (%, negative = inhibition) at 10uM” value was 16.3%.
`COc1ccc(N2CCN(C(CNC(=O)C(=O)NC3CC3)c3ccco3)CC2)cc1` (stereo not shown) was tested, and the “hERG current change (%, negative = inhibition) at 10uM” value was 13.6%.
With `COc1ccc(-c2cc(C(=O)N3CC(C)CC(C)C3)c3ccccc3n2)cc1` (stereo not shown) the “hERG current change (%, negative = inhibition) at 10uM” value was 5.7%.
In the case of `COc1ccccc1OCc1nc(Cc2ccc(Cl)cc2)no1`, the “hERG current change (%, negative = inhibition) at 10uM” value is reported as -31.4%.
`CN(Cc1ccc(OC(F)F)cc1)Cc1nc2c(Br)cc(Br)cc2c(=O)[nH]1` was tested, and the “hERG current change (%, negative = inhibition) at 10uM” value was -5.29%.
`CCCNC(=O)c1ccc(N2CCC3(CC2)CC(c2cccc(Br)c2)=NO3)c(NC(=O)c2ccccc2)c1` was tested, and the “hERG current change (%, negative = inhibition) at 10uM” value was -0.8%.
With `CCOc1ccc(C2c3[nH]c4ccccc4c3CCN2CCCn2cccn2)cc1` (stereo not shown) the “hERG current change (%, negative = inhibition) at 10uM” value was -68.7%.
`C#CCOc1ccc(/C=C2/C(=O)ON=C2C)cc1Cl` was tested, and the “hERG current change (%, negative = inhibition) at 10uM” value was 10.9%.
`O=S(=O)(Nc1ccccc1F)c1ccc(Cl)nc1` was tested, and the “hERG current change (%, negative = inhibition) at 10uM” value was 5.63%.
`c1ccc(Cn2c(NCc3ccco3)nc3ccccc32)cc1` was tested, and the “hERG current change (%, negative = inhibition) at 10uM” value was -51%.
In the case of `O=C1c2ccccc2C(Nc2ccc(S(=O)(=O)N3CCCCC3)cc2)N1Cc1ccco1` (stereo not shown), the “hERG current change (%, negative = inhibition) at 10uM” value is reported as -22.7%.
For `COc1cnc(-c2ccccn2)nc1NC(C)C`, the “hERG current change (%, negative = inhibition) at 10uM” value was 7.65%.
For `N#CCCN1CCN(C(=S)c2ccc(-c3ccc(Cl)cc3)o2)CC1`, the “hERG current change (%, negative = inhibition) at 10uM” value was -55.8%.
For `Cc1ccc(C2=NN(CCC(=O)N3CCC4(CC3)OCCO4)C(=O)CC2)cc1`, the “hERG current change (%, negative = inhibition) at 10uM” value was -57.5%.
In the case of `O=C(Cn1cc([N+](=O)[O-])cn1)Nc1nc2ccccc2s1`, the “hERG current change (%, negative = inhibition) at 10uM” value is reported as -74.6%.
In the case of `Cn1c(CC(=O)Nc2ccccc2F)nnc1SCC(=O)NC1CCCC1`, the “hERG current change (%, negative = inhibition) at 10uM” value is reported as 11%.
For `O=C(NCc1cccnc1)NC1CC(=O)N(c2ccc3c(c2)OCCO3)C1` (stereo not shown), the “hERG current change (%, negative = inhibition) at 10uM” value was -0.536%.
In the case of `CC(O)CNCCNCc1c(OCc2ccccc2)ccc2ccccc12.Cl` (stereo not shown), the “hERG current change (%, negative = inhibition) at 10uM” value is reported as -34.6%.
For `CN1Cc2c(N3CCOCC3)nc3sc(C#N)c(N)c3c2CC1(C)C`, the “hERG current change (%, negative = inhibition) at 10uM” value was -8.57%.

— publication PMC4336329 (PLoS ONE, 2015)
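Also: peak tail current of the secondary pulse compared with the same well before compound.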
